Compound activity deposited in PubChem by several laboratories.
RN4220 kill: growth inhibition of S. aureus RN4220, primary screen, OD600. inhibition, % (no concentration beside the values). actives 0.33% (n = 330,000). 16 h; in the data active = inhibition above about 85%;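 also: plate controls were untreated cells for no effect and reference antibiotic for full effect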
DUSP3 inh: VHR1 phosphatase inhibitors, primary screen, biochemical, absorbance, uHTS | Dual specificity protein phosphatase 3 (Homo sapiens), P51452 | recombinant VHR phosphatase, pNPP absorbance | inhibition, % at 13.3 µM | actives 0.52% (n = 290,000); in the data active = inhibition above about 50%
Target sequence (P51452 whole entry, looked up): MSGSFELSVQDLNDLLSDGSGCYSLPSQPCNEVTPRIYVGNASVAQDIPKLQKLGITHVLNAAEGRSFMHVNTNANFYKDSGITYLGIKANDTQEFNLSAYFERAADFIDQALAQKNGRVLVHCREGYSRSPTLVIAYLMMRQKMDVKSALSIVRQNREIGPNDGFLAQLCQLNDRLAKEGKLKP
PfHsp40 rescue: rescue of yeast from PfHsp40 toxicity, primary screen, S. cerevisiae, ATP luminescence. S. cerevisiae expressing PfHsp40, growth rescue. growth rescue, % at 12.5 µM. actives 0.68% (n = 340,000). AID 504582, 2011; in the data active = growth rescue above about 28%, passing the limit was not always enough;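 also: yeast W303a lacking pdr1 and pdr3 grown in galactose medium; growth measured after three days at 30 °C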
PrPC surface inh: inhibitors of human cell surface prion protein PrPC, primary screen, cell-based, TR-FRET; Major prion protein (Homo sapiens), P04156; TR-FRET read-out; inhibition, % at 13.8 µM; actives 0.43% (n = 370,000); AID 720596, 2013; in the data active = inhibition above about 24%; also: 0% = median of the test wells and 100% = reference compound wells
ugtP null kill: growth inhibition of ugtP-null S. aureus, primary screen, RN4220 ugtP deletion, OD600; 16 h; growth inhibition, % (no concentration beside the values); actives 0.54% (n = 330,000); in the data active = growth inhibition above about 68%;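 also: plate controls were untreated wells for no effect and antibiotic for full effect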
* hit, by the source's call; ? = inconclusive; . = not tested or not shown. Shown are actives, neighbours in structure and some others; about 1.8% of the full set was active somewhere.

SMILES	RN4220 kill	DUSP3 inh	PfHsp40 rescue	PrPC surface inh	ugtP null kill
CCN1CCCC1CNC(=O)c1cn(C)c2ccc(S(=O)(=O)N3CCCCCC3)cc2c1=O (stereo not given)	-14.2	50.8*	1.1	-8.1	-8.3
O=c1c2cc(Cl)ccc2nc(-c2ccccc2Cl)n1O	17.4	16.6	11.9	5.9	3.5
O=C1C=C(O)c2c(O)cc(O)c(O)c2C1=O	48.4	.	247.5*	-0.4	-9.9
Cc1sc2c(c1C)C(O)=C(C(=O)Nc1ccccc1)S(=O)(=O)N2C	24.3	24.9	153.2*	-0.5	-6.7
Cc1ccc(NS(=O)(=O)c2ccc3c(c2)NC(=O)CCS3)c(Cl)c1	96.3*	12.3	0.2	14.0	89.8*
COC(=O)c1c(NC(=O)CSc2nnc(CNc3ccc(Cl)cc3)o2)sc(C)c1C	0.2	-2.2	50.7*	2.5	-12.9
COc1ccc(C(=O)Nc2cccc(/C=C(\CCC(=O)O)c3nc4ccccc4s3)c2)cc1	30.6	26.3	0.3	-6.1	34.0
Cc1cccc(C(=O)NC(=S)Nc2ccccc2C(F)(F)F)c1	-1.2	-4.7	-0.8	10.9	10.4
Cc1cc(C)c(NC(=O)CSc2ccc(-c3ccccn3)nn2)c(C)c1	4.2	-1.6	-1.5	-0.8	5.7
CN(C(=O)c1ccccc1Cl)c1ccccc1C(=O)NCc1ccccc1	0.2	52.9*	-0.5	3.2	2.8
c1cc(SC2CCCCC2)cc(-c2nc3cnccn3c2NC2CCCCC2)c1	.	.	0.3	9.2	.
O=C(Cn1cnc2ccccc2c1=O)c1cccs1	5.2	23.4	41.3*	-2.9	-6.9
Cc1ccc(OCC(=O)NN=Cc2ccncc2)c(C)c1	3.2	.	.	.	3.5
CC(=O)NC(CC(=O)NNC(=O)c1cc2ccccc2cc1O)c1ccccc1 (stereo not given)	4.5	17.9	78.5*	-10.4	3.4
C#CCOCCOCCOCCNc1nc(N2CCN(C(=O)C(C(C)CC)n3cc(C(N)CO)nn3)CC2)nc(N2CCN(C(=O)C(C(C)CC)n3cc(C(N)Cc4ccc(O)cc4)nn3)CC2)n1 (stereo not given)	1.1	.	.	.	3.8
O=C(NCc1ccco1)c1cc(-c2ccncc2)nc2ccccc12	1.5	7.6	0.0	-13.9	7.6
O=c1c(-c2nnc(SCc3ccc(Cl)c(Cl)c3)o2)cccn1Cc1ccccc1	-15.7	24.7	0.5	1.3	86.3*
Cc1ccc(NC(N)=Nc2nc(CSc3ccccn3)cc(=O)[nH]2)c(C)c1	6.0	.	.	.	8.0
O=C(NCc1ccccc1)Nc1cccn(Cc2ccccc2)c1=O	-1.6	-7.9	0.8	9.7	3.7
Cc1nc2c(F)c(F)c(C(F)(F)F)c(F)c2[nH]1	0.3	-30.5	87.6*	-2.5	1.6
COc1ccccc1C(=O)N/C(=C\c1cn(C)c2ccccc12)C(=O)NCCN1CCOCC1	.	.	.	3.6	.
COC(=O)COc1ccccc1C(N)=O	1.1	15.8	-2.0	1.8	-1.4
COc1ccc(N2CCN(C3CCCN(Cc4ccc(F)cc4Cl)C3)CC2)cc1 (stereo not given)	8.3	51.3*	0.5	-6.3	12.2
CCOC(=O)N1CCN(C(=O)c2ccc3c(=O)n(Cc4ccccc4OC)c(=S)[nH]c3c2)CC1	3.6	17.6	28.7*	-5.2	9.1
CCOC(=O)N=Nc1c2ccccc2c2nc3no[nH]c3nc12	100.2*	25.6	115.8*	-4.5	100.1*
SMILES	RN4220 kill	DUSP3 inh	PfHsp40 rescue	PrPC surface inh	ugtP null kill
CNC(=S)NN=Cc1ccccc1Cl	2.1	.	.	.	-3.2
CCc1ccc(OCC(O)CN2CCC(CN3C(=O)c4cccc5cccc(c45)C3=O)CC2)cc1 (stereo not given)	80.4	8.5	-0.1	-21.6	85.4*
CC(=O)c1ccc(NC(=O)Nc2ccncc2)cc1	-0.9	-2.7	-0.1	10.4	7.7
Cc1ccc(C=NNC(=O)Cc2ccc(O)cc2)s1	3.3	.	.	.	0.8
On1c(-c2ccccc2)nc2ccccc21	6.2	-4.0	-1.2	4.9	0.7
O=C1c2cccc3cccc(c23)C(=O)N1CCN1CCN(C(=S)Nc2ccc(Cl)cc2)CC1	-1.1	28.2	-1.0	-9.2	-5.0
CCN(CCO)C1CC(=O)N(c2ccccc2C)C1=O (stereo not given)	5.8	12.7	75.0*	.	2.4
Cc1ccc(-c2nc3ccc(Cl)cc3c(=O)n2O)cc1	18.4	5.8	355.0*	-1.7	0.3
CC1CCc2cc(F)cc3c(=O)c(C(=O)O)cn1c23 (stereo not given)	96.6*	-18.4	-1.8	2.5	99.3*
COc1ccc2c(c1)[C@H]1[C@H](CO2)[C@H](c2ccccc2)[C@]2(C)C(=O)Nc3ccc(C)cc3C(=O)N12	.	.	20.1	16.1	.
CCn1cc(C(=O)NCCCOC)c(=O)c2cc(S(=O)(=O)N(C)C3CCCCC3)ccc21	10.7	7.8	0.2	-2.4	3.1
CCc1sc(C(=O)Nc2nc(-c3ccccn3)cs2)cc1C	35.6	.	441.1*	.	1.1
C=CCn1c(SCc2c(C)noc2C)nc2sc3c(c2c1=O)CCCCC3	4.4	17.2	-0.8	-2.5	88.0*
S=C(NCCSCc1c(Cl)cccc1Cl)Nc1ccccc1	21.8	-3.3	285.0*	10.1	0.0
Clc1ccc(C(c2ccc(Cl)cc2)n2cc[n+](CC(OCc3ccc(Cl)cc3Cl)c3ccc(Cl)cc3Cl)c2)cc1 (stereo not given)	100.4*	.	-0.7	4.6	100.1*
CC(=O)C1=C(c2ccc(Br)cc2)C(=O)c2ccccc2C1=O	97.2*	25.6	?	5.2	96.7*
CC(=O)Oc1c(S(=O)(=O)c2ccccc2)c(C)nn1C(C)(C)C	5.1	-2.4	-0.3	0.6	-0.2
O=C(CCc1ccccc1)Nc1ccccc1	6.9	12.9	-1.8	2.1	-1.4
COc1cccc(-c2cn(CC3CCC(C4CCC(Cn5cc(-c6cccc(OC)c6)nn5)O4)O3)nn2)c1 (stereo not given)	-0.7	.	.	.	6.0
O=C(Nc1cc(S(=O)(=O)N2CCOCC2)ccc1N1CCCC1)c1ccc(Cl)cc1	2.8	.	0.1	11.7	1.4
O=C(O)C1CCCCC1C(=O)Nc1ccc(S(=O)(=O)N2CCCC2)cc1 (stereo not given)	3.8	13.0	116.0*	3.7	8.8
N#CC(=NNc1ccc(Cl)cc1)C(=O)c1ccsc1	99.7*	.	.	.	99.0*
CCn1c2ccc(Cl)cc2c2nc3ccccc3nc21	-4.8	17.4	.	1.0	25.0
Cc1ccc2oc(-c3ccccc3)c(C(=O)O)c(=O)c2c1	8.0	9.1	443.7*	-7.7	3.6
CN(C)C(=O)N1CCC(C(=O)NC2CCCCCCC2)CC1	5.7	31.2	33.1*	-2.6	1.4
COc1ccc(/C=C(\NC(=O)c2cccs2)C(=O)NC(C)(C)C)cc1OC	3.1	53.0*	0.4	-8.6	-2.4
COc1ccc(CSCCNC(=S)Nc2ccccc2)cc1Cl	15.9	5.6	44.8*	-2.9	-1.9
CC(=NNc1ccc(S(=O)(=O)N2CCCCC2)cn1)c1cccc(Br)c1	-3.8	.	.	.	-24.8
COC(=O)[C@@]1(Cc2ccc(OC)cc2)C2C(=CC(=O)C2CC(=O)C(=O)N2CCCC2)CN1C(=O)c1ccccc1 (stereo not given in full)	0.4	.	.	.	1.2
